Inconclusive results are not listed. Activity calls are given as the source filed them. How the source made its calls: active means hit-call score of the fitted dose curve at least 0.9, where 1 is the maximum; inconclusive means response in the unintended direction; inactive means score below 0.9.

Read-out in this experiment: xenobiotic metabolism (CYP1A2), CYP1A2 (gene 1544)
Nature of the experiment: CLD_CYP1A2_6hr: CellzDirect (CLD) Gene Expression Assay for xenobiotic metabolism (CYP1A2) at 6 hours (AID 2283663).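 On AC50: potency is for induction meaning a rise in mRNA above DMSO.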 The method, then:
CLD_6hr is a cell-based, multiplexed-readout assay that uses hepatocyte, a human liver primary cell, with measurements taken at 6 hours after chemical dosing in a 96-well plate.CLD_CYP1A2_6hr is one of 16 assay component(s) measured or calculated from the CLD_6hr assay. It is designed to make measurements of mRNA induction, a form of inducible reporter, as detected with chemiluminescence signals by Quantitative Nuclease Protection Assay (qNPA) technology.Data from the assay component CLD_CYP1A2_6hr was analyzed at the endpoint, CLD_CYP1A2_6hr, in the positive analysis fitting direction relative to DMSO as the negative control and baseline of activity. Using a type of inducible reporter, gain-of-signal activity can be used to understand changes in the reporter gene as they relate to the gene CYP1A2. Furthermore, this assay endpoint can be referred to as a primary readout. To generalize the intended target to other relatable targets, this assay endpoint is annotated to the cyp intended target family, where subfamily is xenobiotic metabolism.
Human hepatocyte cultures were treated daily for two consecutive days with fresh dosing solutions containing appropriate concentrations of the 320 ToxCast chemicals (chemical identities were blinded to CellzDirect and other ToxCast collaborators), vehicle control (0.2% DMSO), and positive control inducers as summarized in Table 1. Due to the large number of treatment groups and chemicals examined, the ToxCast chemicals were divided into two groups (spanning two independent cultures of hepatocytes from separate donor preparations (Hu778: ToxCast plates 1 and 2; Hu776: ToxCast plates 3 and 4). Each preparation of human hepatocyte cultures was treated with respective vehicle control, medium only control, set of six positive controls/reference chemicals for the five hepatic receptor pathways, and a subset of eight of the ToxCast chemicals (indoxacarb, pyrithiobac-sodium, norflurazon, cyhalofop-butyl, methomyl, thiram, acetochlor, and propiconazole). These replicate data, coupled with internal replicates designed within the blinded ToxCast chemical library, provided additional data to evaluate interindividual differences between hepatocyte preparations and their potential impact on chemical profiles.Cell morphology and integrity were evaluated using phase-contrast microscopy as an indicator of hepatocyte cell health (Tyson & Green, 1987). Cultures for each treatment group (i.e., media, vehicle [0.2% DMSO], positive control inducers [multiple concentrations], and the ToxCast chemicals [multiple concentrations]) were observed and cell morphology was assessed relative to vehicle control cultures at each harvest time point (0, 6, 24, or 48 h). […] Images were evaluated at the conclusion of the study to assess changes in cell integrity and account for the effects of chemical exposure on uncharacteristic changes in concentration-dependent gene expression profiles. The results from these determinations of apparent cytotoxicity were annotated (yes/no) alongside the corresponding qNPA data for reference.At the conclusion of each treatment period, hepatocyte cultures (96-well) were washed with 1 volume of HBSS, lysed by addition of 25 ul ArrayPlate lysis buffer (HTG, Tucson, AZ), and 70 ul/well of Denaturation Oil, denatured by incubation at 95C for 10 min, and frozen at approximately -70C until analysis by nuclease protection assay (qNPA) (Roberts et al., 2007). For qNPA analysis, cell lysates were thawed at 50C for approximately 30 min, qNPA probes were added, and samples were incubated at 95C for 10 min to begin the detection process by denaturing the target RNA, dissociating the duplexes and secondary structure hybridization. At the conclusion of the hybridization period, S1 nuclease reagent was added to each sample to digest all nonprotected nucleotides at 50C for 60-90 min. […]
For the compound `O=C(NC(=O)c1c(F)cccc1F)Nc1ccc(OC(F)(F)C(F)OC(F)(F)F)c(Cl)c1` (stereo not given), the compound was classed as inactive.
Consider `N#Cc1c(Cl)c(Cl)c(Cl)c(C#N)c1Cl`, for which the AC50 was 31.7 µM (active).
As for `COP(=O)(OC)OC=C(Cl)Cl`, the compound was classed as inactive.
Same read-out and setting: next, `COC(=O)c1ccccc1CS(=O)(=O)NC(=O)Nc1nc(OC)cc(OC)n1`: “inactive”.
On the same count and under the same terms, next, `O=C(O)CCCOc1ccc(Cl)cc1Cl`: “inactive”.
For `CC(C)OC(=O)Nc1cccc(Cl)c1`, the AC50 was 3.11 µM (active).
As to `COC(=O)c1ccccc1S(=O)(=O)NC(=O)Nc1nc(C)nc(OC)n1`, the result was inactive.
On to `Clc1ccccc1-c1nnc(-c2ccccc2Cl)nn1`, for which the compound was classed as inactive.
Still for that read-out and setting: the result for `[2H]C1([2H])[n+]2ccccc2-c2cccc[n+]2C1([2H])[2H]` reads “inactive”; that for `CN1CSC(=S)N(C)C1`, “inactive”.
As for `O=C(Nc1ccccc1)Nc1cnns1`, the AC50 is 3.08 µM (active).
With `CC(C)N(C(=O)COc1nnc(C(F)(F)F)s1)c1ccc(F)cc1`, the outcome was inactive.
Take `CCC(C)Nc1c([N+](=O)[O-])cc(C(C)(C)C)cc1[N+](=O)[O-]` (stereo not given): the AC50 is 5.44 µM (active).
`CCCN(CCC)c1c([N+](=O)[O-])cc(C(F)(F)F)cc1[N+](=O)[O-]`: the result was inactive.
With `O=C(O)COc1ccc(Cl)cc1Cl`, the AC50 was 1.89 µM (active).
Turning to `CCOc1nc(NC)nc(NC(=O)NS(=O)(=O)c2ccccc2C(=O)OC)n1`, the compound was classed as inactive.
Still for that read-out and setting: next, `CNC(=O)Oc1ccccc1OC(C)C`: “inactive”.
`CCCN(CCOc1c(Cl)cc(Cl)cc1Cl)C(=O)n1ccnc1`: the half-maximal activity concentration (AC50) was 0.0805 µM (active).
For `CNC(=O)/C=C(\C)OP(=O)(OC)OC`, the compound was called inactive.
On the same count and under the same terms, next, `CCN(CC)C(=O)SCc1ccc(Cl)cc1`: “inactive”; `N#CN`: “inactive”.
In the case of `COC(=O)c1ccccc1S(=O)(=O)NC(=O)N(C)c1nc(C)nc(OC)n1`, the AC50 is 20 µM (active).
Take `OCCOc1ccccc1`: the compound was called inactive.
Turning to `Cc1[nH]c(=O)n(C(C)(C)C)c(=O)c1Cl`, the outcome was inactive.
`CC1(C)C(C=C(Cl)Cl)C1C(=O)OC(C#N)c1ccc(F)c(Oc2ccccc2)c1` (stereo not given): the compound was classed as inactive.
Same read-out and setting: the result for `CC(C)(C)C(O)/C(=C\c1ccc(Cl)cc1Cl)n1cncn1` (stereo not given) reads “inactive”; that for `CNC(=O)Oc1cccc(N=CN(C)C)c1`, “inactive”.
In the case of `CNC(=O)CSP(=S)(OC)OC`, the AC50 was 0.327 µM (active).
For the compound `O=S(=O)(O)C(F)(F)C(F)(F)C(F)(F)C(F)(F)C(F)(F)C(F)(F)C(F)(F)C(F)(F)F`, the outcome was inactive.
For the compound `CCOCN(C(=O)CCl)c1c(C)cccc1CC`, the result was inactive.
For the compound `COP(=S)(OC)Oc1ccc(SC)c(C)c1`, the AC50 was 5.14 µM (active).
Turning to `C[C@H]1[C@H](c2ccc(Cl)cc2)SC(=O)N1C(=O)NC1CCCCC1`, the result was inactive.
For the compound `CCc1ccc(C(=O)NN(C(=O)c2cc(C)cc(C)c2)C(C)(C)C)cc1`, the AC50 is 33.7 µM (active).
As to `O=[N+]([O-])/N=C1\NCCN1Cc1ccc(Cl)nc1`, the compound was called inactive.
Same read-out and setting: next, `CC(C)(C)C(O)C(Oc1ccc(Cl)cc1)n1cncn1` (stereo not given): “inactive”; `COc1cc(OC)nc(NC(=O)NS(=O)(=O)c2cc(NC=O)ccc2C(=O)N(C)C)n1`: “inactive”.
For `CCS(=O)(=O)c1cccnc1S(=O)(=O)NC(=O)Nc1nc(OC)cc(OC)n1`, the compound was classed as inactive.
Take `COc1nn(CSP(=S)(OC)OC)c(=O)s1`: the AC50 was 2.89 µM (active).
Regarding `CCC(C)(NC(=O)c1cc(Cl)c(C)c(Cl)c1)C(=O)CCl` (stereo not given), the compound was classed as inactive.
On to `COP(=S)(OC)Oc1ccc([N+](=O)[O-])cc1`, for which the AC50 is 3.16 µM (active).

Broadly, the AC50 is the concentration giving half of the maximal activity seen.

(Values after PubChem BioAssay (EPA / NIEHS).)
